Consider 8 compounds from PubChem BioAssay (NCI).

This is part of a sample that, as a whole, favours compounds with a hit. Of some 83,000 tested, about 20% had one in any assay.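 Compound tested at a single concentration for 48 hours in 96-well plates; a percent growth value below 10 was scored as active.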 A number with no mark means an inactive call. Calls of active or inactive are those of the source.

Assay in all cases: NCI-60 one-dose screen, 48 h (100 = growth as untreated, 0 = no growth, -100 = all killed)
Holding throughout (settings): 10 µM unless noted

In assay [1] the test system is NCI-H23 lung.
In assay [2] the test system is NCI-H226 lung.
Assay [3] has as its system NCI-H322M lung.
For assay [4], the system named is HOP-62 NSCLC.
For assay [5], the system named is NCI-H460 lung.
Assay [6] relates to HOP-92 NSCLC.
For assay [7], the system named is NCI-H522 lung.
For assay [8], the system named is A549/ATCC NSCLC.
Assay [9] deals with 786-0 renal.
Assay [10] deals with COLO 205 colon.
Assay [11] has as its system DU-145 prostate.
Assay [12] concerns K-562 leukemia.
For assay [13], the system named is MALME-3M melanoma.
Assay [14] has as its system MDA-MB-231 breast.
For assay [15], the system named is RXF 393 renal.
The test system of assay [16] is SF-268 CNS.
Assay [17] deals with SF-295 CNS.
The test system of assay [18] is SF-539 CNS.
For assay [19], the system named is UACC-257 melanoma.
For assay [20], the system named is M14 melanoma.

As to `CCCCCCCCCCCCCCCCCCOc1ccccc1CC(=O)OCC[N+]1(C)CCCCC1`, the growth is 29.8% in [1]; 28.1% in assay [2]; 84.6% in [3]; 70% in assay [4]; 62.2% in assay [5]; -9.25% (active) in assay [6]. Also, the growth is 33.3% in assay [7]; 42.2% in [8]; 31.2% in assay [9]; 55.6% in assay [10]; 71.6% in assay [11]; 22.6% in [12]. Moreover, the growth in assay [13] is 45.3%; in [14], 10.3%; in [15], -3.91% (active); in assay [16], 43.5%; in [17] it was 73.6%; in [18], 68.6%. For the same compound, the growth was 80.6% in assay [19] and 34.7% in assay [20].

Regarding `COc1ccc(/C=C2/CCc3cc4ccc(OC)cc4[o+]c32)c(O)c1`, the growth in [1] was 72.7%; in [2], 81.5%; in assay [3], 84.6%; in assay [4], 95.9%; in assay [5], 25.3%; in [6], 56.1%. Besides, the growth is 77.5% in [7]; 94.9% in assay [8]; -6.35% (active) in assay [9]; 84.1% in [10]; 76.7% in assay [11]; 39.1% in assay [12]. For the same compound, the growth in [13] is 16.9%; in assay [14], 36.7%; in [15] it was 71.4%; in assay [16], 82.2%; in assay [17], 106%; in assay [18] it was 109%. For the same compound, the growth is 87.4% in assay [19] and 26% in assay [20].

In the case of `O=C(O)c1cc2ccccc2s1`, the growth in assay [1] was 101%; in assay [2] it was 98.2%; in assay [3] it was 110%; in assay [4], 96.9%; in assay [5], 104%; in [6], 90%. Further, the growth was 107% in assay [7]; 104% in assay [8]; 106% in assay [9]; 113% in assay [10]; 124% in assay [11]; 107% in assay [12]. The growth in assay [13] is 130%; in assay [14], 104%; in [15] it was 110%; in assay [16], 107%; in [17] it was 97.8%; in [18] it was 101%. In addition, the growth in [19] was 105%; in assay [20] it was 110%.

For the compound `COc1cccc(-c2nn(-c3ccccc3)cc2-c2ccnc(-c3cccnc3)c2)c1`, the growth in assay [1] was 86.5%; in [2], 95%; in assay [3], 109%; in [4], 97.4%; in assay [5], 92%; in assay [6] it was 95%. For the same compound, the growth in [7] is 86.9%; in [8], 96.4%; in assay [9], 98.1%; in assay [10], 94.3%; in assay [11], 104%; in assay [12] it was 81.2%. Moreover, the growth in assay [13] was 83%; in assay [14], 86.8%; in assay [15] it was 107%; in [16] it was 94.9%; in [17], 89.2%; in [18], 90.1%. Moreover, the figures for the growth in [19] and in [20] were 117% and 92.8%, respectively.

Regarding `CCOC(=O)C1=C(c2ccccc2)N=C2N(c3ccccc3)N=C(C(C)=O)N2C1c1ccc(Br)cc1` (stereo not given), the growth was 94.3% in assay [1]; 96.1% in assay [2]; 95.3% in assay [3]; 103% in [4]; 98% in assay [5]; 89.5% in assay [6]. Also, the growth is 95.3% in assay [7]; 91.2% in [8]; 100% in assay [9]; 124% in assay [10]; 101% in [11]; 86.9% in [12]. Moreover, the growth in assay [13] was 97.3%; in assay [14], 89.2%; in assay [15], 66.8%; in assay [16], 92.6%; in assay [17], 90.3%; in assay [18], 96.3%. Further, the figures for the growth in [19] and in [20] were 93.4% and 100%, respectively.

On to `COc1cc(/C=N/NC(=O)c2ccc3nc(-c4ccc(Cl)cc4)[nH]c3c2)cc(OC)c1OC`, for which the growth in assay [1] was 53.7%; in [2], 76%; in assay [3], 87.5%; in [4], 81.7%; in assay [5], 82.8%; in assay [6], 71.7%. In addition, the growth in assay [7] was 78.3%; in assay [8], 85.8%; in [9], 51.2%; in [10] it was 45.7%; in [11] it was 97.4%; in assay [12], 32.7%. For the same compound, the growth was 28.4% in assay [13]; 103% in assay [14]; 36.3% in assay [15]; 79.7% in assay [16]; 44% in [17]; 43.8% in assay [18]. In addition, the growth in assay [19] was 54.3%; in [20], 42%.

Consider `C=C(c1ccc(OC)c(/C=C/C(=O)c2cc(OC)c(OC)c(OC)c2)c1)c1cc(OC)c(OC)c(OC)c1`, for which the growth in [1] is -33.2% (active); in [2] it was -38% (active); in assay [3] it was 17.9%; in [4], 11.5%; in assay [5], -30.6% (active); in [6], 40.2%. Further, the growth in [7] is -19.3% (active); in assay [8] it was 9.3% (active); in [9] it was -64.3% (active); in assay [10] it was -13.6% (active); in assay [11] it was 15.6%; in assay [12], 12.7%. Moreover, the growth is -6.73% (active) in assay [13]; 30.4% in assay [14]; -68.5% (active) in assay [15]; 21.7% in assay [16]; 30.5% in assay [17]; -84.7% (active) in assay [18]. The growth in [19] was 2.85% (active); in assay [20], 4.85% (active).

`Cc1c(N2CCCCC2)[nH]c2ccccc12`: the growth in [1] is 108%; in assay [2], 119%; in [3] it was 104%; in [4], 119%; in assay [5], 101%; in assay [6] it was 46.8%. The growth in [7] was 90.2%; in assay [8] it was 89%; in assay [9], 103%; in assay [10] it was 124%; in assay [11], 120%; in assay [12], 113%. For the same compound, the growth in [13] was 121%; in assay [14], 121%; in assay [15], 116%; in [16], 117%; in [17], 89%; in [18], 121%. Also, the growth is 94% in [19] and 105% in assay [20].
